Assay [1] has as its target Tyrosine-protein kinase SYK (Homo sapiens) (UniProt P43405). Particulars: at 10 µM.
In assay [2] the target is T1, Mitogen-activated protein kinase kinase kinase 7 (Homo sapiens) (UniProt O43318).
T1 sequence (whole entry): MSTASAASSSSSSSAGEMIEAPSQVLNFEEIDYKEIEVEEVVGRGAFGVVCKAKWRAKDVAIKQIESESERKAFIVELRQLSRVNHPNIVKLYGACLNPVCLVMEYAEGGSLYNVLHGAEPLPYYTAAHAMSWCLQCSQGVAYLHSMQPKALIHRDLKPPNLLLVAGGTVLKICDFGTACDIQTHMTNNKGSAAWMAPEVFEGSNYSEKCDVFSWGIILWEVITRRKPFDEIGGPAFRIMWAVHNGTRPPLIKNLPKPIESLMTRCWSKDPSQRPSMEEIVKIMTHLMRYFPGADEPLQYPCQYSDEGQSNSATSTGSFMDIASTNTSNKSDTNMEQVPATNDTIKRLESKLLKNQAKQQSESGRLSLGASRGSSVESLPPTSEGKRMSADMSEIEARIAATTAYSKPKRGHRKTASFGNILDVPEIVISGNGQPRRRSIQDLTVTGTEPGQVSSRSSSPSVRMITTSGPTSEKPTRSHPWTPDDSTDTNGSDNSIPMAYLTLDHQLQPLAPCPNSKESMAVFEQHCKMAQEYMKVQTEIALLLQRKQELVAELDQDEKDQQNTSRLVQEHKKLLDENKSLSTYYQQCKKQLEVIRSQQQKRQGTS
The following applies: at 1 µM.

Assay [3] has as its target T1, Mitogen-activated protein kinase kinase kinase 7 (Homo sapiens). The following applies: at 10 µM.
Assay [4] addresses T2, Serine/threonine-protein kinase TAO1 (Homo sapiens) (UniProt Q7L7X3).
T2 sequence (whole entry): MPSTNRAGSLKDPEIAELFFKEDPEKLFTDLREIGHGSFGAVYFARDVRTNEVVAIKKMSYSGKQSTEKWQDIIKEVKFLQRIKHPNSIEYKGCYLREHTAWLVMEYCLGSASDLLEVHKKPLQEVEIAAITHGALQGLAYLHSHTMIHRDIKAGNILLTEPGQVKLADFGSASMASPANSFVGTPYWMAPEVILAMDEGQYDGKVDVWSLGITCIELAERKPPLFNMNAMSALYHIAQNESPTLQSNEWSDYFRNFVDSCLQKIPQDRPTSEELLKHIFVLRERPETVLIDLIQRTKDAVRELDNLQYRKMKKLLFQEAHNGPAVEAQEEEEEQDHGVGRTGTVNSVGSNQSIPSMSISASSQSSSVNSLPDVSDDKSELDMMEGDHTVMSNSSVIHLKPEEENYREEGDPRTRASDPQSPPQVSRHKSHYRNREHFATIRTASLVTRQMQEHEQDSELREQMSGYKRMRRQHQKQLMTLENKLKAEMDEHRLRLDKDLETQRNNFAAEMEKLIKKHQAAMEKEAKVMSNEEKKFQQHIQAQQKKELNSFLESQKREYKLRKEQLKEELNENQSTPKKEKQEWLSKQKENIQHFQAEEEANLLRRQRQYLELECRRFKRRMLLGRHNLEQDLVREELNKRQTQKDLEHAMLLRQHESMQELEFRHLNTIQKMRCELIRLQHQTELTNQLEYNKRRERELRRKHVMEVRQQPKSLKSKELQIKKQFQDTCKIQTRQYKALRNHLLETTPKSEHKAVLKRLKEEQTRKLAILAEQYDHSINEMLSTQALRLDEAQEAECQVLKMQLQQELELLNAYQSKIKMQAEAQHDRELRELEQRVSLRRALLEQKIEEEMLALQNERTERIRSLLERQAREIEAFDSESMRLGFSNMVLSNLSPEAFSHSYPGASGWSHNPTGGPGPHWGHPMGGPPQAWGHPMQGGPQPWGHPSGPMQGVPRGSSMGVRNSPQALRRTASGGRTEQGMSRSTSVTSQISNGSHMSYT
Particulars: at 1 µM.

Assay [5] deals with T2, Serine/threonine-protein kinase TAO1 (Homo sapiens). Particulars: at 10 µM.
The target of assay [6] is T3, Serine/threonine-protein kinase TAO2 (Homo sapiens) (UniProt Q9UL54).
T3 sequence (whole entry): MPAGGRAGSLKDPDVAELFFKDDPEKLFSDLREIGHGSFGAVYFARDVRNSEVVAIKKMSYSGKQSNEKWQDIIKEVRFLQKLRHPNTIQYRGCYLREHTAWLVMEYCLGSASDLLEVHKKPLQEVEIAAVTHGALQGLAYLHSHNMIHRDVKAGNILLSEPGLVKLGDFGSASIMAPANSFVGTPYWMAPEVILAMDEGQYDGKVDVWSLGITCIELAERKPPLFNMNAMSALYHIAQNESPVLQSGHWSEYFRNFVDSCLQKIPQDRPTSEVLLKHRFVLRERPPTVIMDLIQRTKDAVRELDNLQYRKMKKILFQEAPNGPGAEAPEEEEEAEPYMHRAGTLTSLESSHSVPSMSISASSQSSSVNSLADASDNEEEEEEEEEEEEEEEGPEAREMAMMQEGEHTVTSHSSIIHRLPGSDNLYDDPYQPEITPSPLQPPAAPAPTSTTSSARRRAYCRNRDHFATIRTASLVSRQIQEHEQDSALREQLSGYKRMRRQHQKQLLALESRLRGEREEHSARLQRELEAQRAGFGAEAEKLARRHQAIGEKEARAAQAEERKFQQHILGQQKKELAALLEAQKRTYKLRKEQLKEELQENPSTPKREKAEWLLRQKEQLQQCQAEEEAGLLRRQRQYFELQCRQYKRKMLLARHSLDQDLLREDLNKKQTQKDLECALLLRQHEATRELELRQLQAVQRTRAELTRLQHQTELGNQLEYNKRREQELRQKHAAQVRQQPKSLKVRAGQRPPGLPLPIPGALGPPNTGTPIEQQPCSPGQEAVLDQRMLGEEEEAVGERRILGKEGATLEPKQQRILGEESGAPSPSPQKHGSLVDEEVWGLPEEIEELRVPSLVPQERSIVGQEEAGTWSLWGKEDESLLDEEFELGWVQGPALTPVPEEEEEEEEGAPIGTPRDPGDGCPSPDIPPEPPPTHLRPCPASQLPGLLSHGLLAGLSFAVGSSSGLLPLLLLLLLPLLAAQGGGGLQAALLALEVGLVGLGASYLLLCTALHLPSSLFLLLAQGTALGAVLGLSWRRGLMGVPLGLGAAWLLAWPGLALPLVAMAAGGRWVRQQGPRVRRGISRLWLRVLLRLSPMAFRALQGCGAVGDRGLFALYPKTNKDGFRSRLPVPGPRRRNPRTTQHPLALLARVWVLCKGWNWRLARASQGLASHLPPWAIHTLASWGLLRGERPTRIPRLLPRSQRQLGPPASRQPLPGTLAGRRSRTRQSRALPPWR
Particulars: at 1 µM.

Assay [7] addresses T3, Serine/threonine-protein kinase TAO2 (Homo sapiens). The following applies: at 10 µM.
In assay [8] the target is T4, Serine/threonine-protein kinase TAO3 (Homo sapiens) (UniProt Q9H2K8).
T4 sequence (whole entry): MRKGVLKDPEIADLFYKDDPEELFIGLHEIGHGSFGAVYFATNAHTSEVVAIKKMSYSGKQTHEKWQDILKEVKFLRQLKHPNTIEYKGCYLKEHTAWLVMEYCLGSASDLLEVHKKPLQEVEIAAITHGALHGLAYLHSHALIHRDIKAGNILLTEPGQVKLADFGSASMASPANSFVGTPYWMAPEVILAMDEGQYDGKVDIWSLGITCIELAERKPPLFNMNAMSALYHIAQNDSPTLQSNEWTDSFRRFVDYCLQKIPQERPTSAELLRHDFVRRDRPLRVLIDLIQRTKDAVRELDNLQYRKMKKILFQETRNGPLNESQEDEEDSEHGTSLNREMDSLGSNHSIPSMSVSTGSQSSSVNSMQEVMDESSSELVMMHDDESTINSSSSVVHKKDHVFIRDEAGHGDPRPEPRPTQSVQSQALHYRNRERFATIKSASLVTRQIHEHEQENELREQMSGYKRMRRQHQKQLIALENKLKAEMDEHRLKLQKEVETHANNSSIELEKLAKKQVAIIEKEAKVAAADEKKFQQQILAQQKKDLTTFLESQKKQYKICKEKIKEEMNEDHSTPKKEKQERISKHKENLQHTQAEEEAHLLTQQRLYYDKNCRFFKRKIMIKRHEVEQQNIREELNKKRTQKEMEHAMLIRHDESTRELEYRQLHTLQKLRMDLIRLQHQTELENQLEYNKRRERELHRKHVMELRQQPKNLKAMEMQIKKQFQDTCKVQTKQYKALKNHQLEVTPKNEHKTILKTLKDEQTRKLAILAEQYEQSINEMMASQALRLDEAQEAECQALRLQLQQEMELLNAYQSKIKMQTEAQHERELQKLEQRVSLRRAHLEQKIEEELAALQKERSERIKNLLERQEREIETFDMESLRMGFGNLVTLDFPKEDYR
Particulars: at 1 µM.

For assay [9], the target named is T4, Serine/threonine-protein kinase TAO3 (Homo sapiens). The following applies: at 10 µM.
In assay [10] the target is T5, Serine/threonine-protein kinase TBK1 (Homo sapiens) (UniProt Q9UHD2).
T5 sequence (whole entry): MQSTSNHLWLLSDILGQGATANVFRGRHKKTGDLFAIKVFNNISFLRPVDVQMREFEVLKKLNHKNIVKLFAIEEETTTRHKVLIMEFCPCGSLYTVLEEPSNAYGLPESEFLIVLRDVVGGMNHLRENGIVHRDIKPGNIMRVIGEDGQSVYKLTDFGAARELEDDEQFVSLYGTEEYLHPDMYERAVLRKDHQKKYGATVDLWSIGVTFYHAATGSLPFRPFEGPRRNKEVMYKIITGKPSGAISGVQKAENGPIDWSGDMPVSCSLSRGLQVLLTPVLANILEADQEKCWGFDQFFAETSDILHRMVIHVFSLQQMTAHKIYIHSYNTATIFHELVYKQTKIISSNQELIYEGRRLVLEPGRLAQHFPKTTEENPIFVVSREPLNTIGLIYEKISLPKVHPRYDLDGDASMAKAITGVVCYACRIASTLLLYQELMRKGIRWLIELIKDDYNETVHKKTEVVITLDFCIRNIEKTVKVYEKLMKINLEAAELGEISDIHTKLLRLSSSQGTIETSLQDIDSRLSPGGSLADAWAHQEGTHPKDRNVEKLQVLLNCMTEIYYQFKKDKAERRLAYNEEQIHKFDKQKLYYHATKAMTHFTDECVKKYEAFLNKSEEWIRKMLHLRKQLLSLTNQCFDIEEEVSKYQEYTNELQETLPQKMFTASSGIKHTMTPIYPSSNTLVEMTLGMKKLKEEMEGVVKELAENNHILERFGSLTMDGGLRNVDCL
Particulars: at 1 µM.

We go through one molecule from ChEMBL document CHEMBL2218924, “A broad activity screen in support of a chemogenomic map for kinase signalling research and drug discovery” (Biochem J, 2013).

As for `O=C1NC(=O)c2c1c1c3ccccc3[nH]c1c1[nH]c3cc(Br)ccc3c21`, the residual activity was 79% in assay [1]; 94% in [2]; 84% in [3]; 92% in [4]; 92% in assay [5]; 103% in [6]. Also, the residual activity was determined as 92% in assay [7], 93% in assay [8], 94% in [9] and 75% in assay [10].
